Source: PubChem BioAssay
Unmarked numbers belong to inactive results.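 How the source made its calls: active means RAM network inhibition above 8.4% in each of two replicates, 3 SD over the compound average; inconclusive means above 8.4% inhibition in only one replicate; inactive means 8.4% inhibition or less in each replicate.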

experiment: RAM signaling pathway blockade in yeast – S. cerevisiae, Pdr1DBD-CYC8 efflux-inhibited sensitized strain, primary screen (AID 1298);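 further: 0% = DMSO untreated cells without growth and 100% = 10 µM 1-NA-PP1 full growth; higher means more yeast growth rescued from 5-FOA killing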; conditions: S. cerevisiae cbk1-as DSE1-URA3 strain, 5-FOA growth OD615, 2 d; at 50 µM; active compounds read high

Structure (SMILES)	RAM network inhibition [%]
c1ccc(Cn2nnc3c(N4CCOCC4)ncnc32)cc1	-0.79
CCN(CC)S(=O)(=O)c1ccc(-c2nnco2)cc1	1.46
Cc1ccc2nc(NC(=O)CCNS(=O)(=O)c3cccs3)sc2c1	3.7
Cn1c(=O)c2c(SCc3cccnc3)nc(CC(C)(C)C)nc2n(C)c1=O	3.24
Cc1c(Nc2nc3ccccc3nc2N2CCN(c3ccccc3)CC2)c(=O)n(-c2ccccc2)n1C	5.41
CC(C)N(Cc1nc(-c2ccc(Cl)cc2)no1)C(=O)CCCN1C(=O)c2ccccc2C1=O	6.24
COc1ccc(-c2nc(CSCC(=O)N3CCC(C(N)=O)CC3)c(C)o2)cc1OC	-0.72
COc1ccc(N(CC(=O)NCc2cccnc2)S(=O)(=O)c2c(C)nn(C)c2C)cc1	7.6
O=C(NC1CCCCC1)C1CC(=O)N(c2ccc(Cl)cc2)C1 (stereo not given)	2.04
COc1cc(C(=O)NCc2ccco2)c(Br)c(OC)c1OC	-0.16
COC(=O)C1C(O)=C(C(C)=N)C(=O)CC1(C)C (stereo not given)	1.67
Cn1c(SCC(=O)Nc2ccccc2F)nnc1-c1cccnc1	-1.31
O=C(CCCC(=O)NCC1CCCO1)NCC1CCCO1 (stereo not given)	1.12
O=c1[nH]c(NCCCO)nc2c1C1(CCCC1)Cc1ccccc1-2	6.67
Fc1ccc(Cc2nnc(-c3cccs3)o2)cc1	12.2
Cc1ccc(Cn2nnc3c(=O)n(Cc4ccccc4C)cnc32)cc1	8.59
COCCOC(=O)C1=C(C)NC2=C(C(=O)CCC2)C1c1ccc(N(C)C)cc1 (stereo not given)	4.47
COc1ccc(C2C(C(N)=O)=C(C)Nc3nc(-c4ccccc4Cl)nn32)c(OC)c1 (stereo not given)	-1.06
CC(=O)N1CCc2cc(C(=O)CN3CCC(C)CC3)ccc21	7.51
COc1cccc(OCC(=O)N(Cc2nc(-c3ccc(Cl)cc3)no2)C(C)C)c1	3.59

Structure (SMILES)	RAM network inhibition [%]
CCn1c(-c2cc(OC)ccc2OC)csc1=Nc1c(C)n(C)n(-c2ccccc2)c1=O	4.62
NC(=O)SCC(=O)Nc1ccc(Cl)c(Cl)c1	4.56
O=C(NCC1CCCO1)C1CC(=O)N(c2ccc(F)c(Cl)c2)C1 (stereo not given)	5.33
COc1cc(CO)cc(Br)c1OCC(=O)O	-1.46
Cn1c(CNC(=O)C(C)(C)C)nc2ccccc21	2.73
CCN(CC)c1cccc(OC2=NS(=O)(=O)c3ccccc32)c1	5.72
CC(CNC(=O)C1CCCCC1)NC(=O)C1CCCCC1 (stereo not given)	4
COc1ccc(-c2nc(CSCC(=O)N3CCN(C4CCCCC4)CC3)c(C)o2)cc1OC	2.38
Cc1ccc(NS(=O)(=O)c2ccc3c(c2)oc(=O)n3C)cc1F	3.85
Cc1c(C(=O)NCC2CCCO2)oc2ccc(S(=O)(=O)N3CCCCC3)cc12 (stereo not given)	1.2
COc1cccc(N2CCN(C(=O)CN(C)S(=O)(=O)c3ccc4c(c3)CCC(=O)N4)CC2)c1	7.09
CCOc1ccc(N(CC(=O)N2CCN(c3ccccc3)CC2)S(=O)(=O)c2c(C)noc2C)cc1	1.85
CC1(C)CC(N2CCN(c3ccccc3)CC2)=CC(=[N+]2CCCC2)C1	0.52
O=C(Cn1cnc2c(cnn2-c2ccc(F)cc2)c1=O)NCCc1ccccc1	6.6
Cc1nnc(Nc2ccc3c(c2)OCO3)c2ccccc12	4.96
O=C(O)CC1C(=O)NCCN1CCCc1ccccc1 (stereo not given)	-1.48
O=C(CN1CCCCC1)Nc1nnc(-c2ccccc2)s1	0.64
COc1ccc(N2C(=O)C3CCCN3C2c2ccc(Cl)cc2)cc1 (stereo not given)	2.27
CCOC(=O)c1cnc2c(C)cccc2c1NCc1ccco1	-0.77
COc1ccc(OC)c(-n2c(SCC(=O)Nc3cc(C)on3)nnc2-c2c[nH]c3ccccc23)c1	1.29
